Results reported in the supplement of paper PMC11732987, “Enantioselective OTUD7B fragment discovery through chemoproteomics screening and high-throughput optimisation” (Communications Chemistry, 2025).

What was measured:
Experiment in all cases: log2 ratio of Biotin-Ahx-Ub-VS probe labelling (fragment/DMSO); higher = less target engagement (more negative = stronger competition), active = hit call of the paper (q ≤ 0.05, log2 ratio ≤ -1)
Conditions in all cases: compound concentration: 200 uM; treatment time: 3 h
USP42 = target: T1, USP42 (UniProt Q9H9J4)
T1 sequence (whole entry): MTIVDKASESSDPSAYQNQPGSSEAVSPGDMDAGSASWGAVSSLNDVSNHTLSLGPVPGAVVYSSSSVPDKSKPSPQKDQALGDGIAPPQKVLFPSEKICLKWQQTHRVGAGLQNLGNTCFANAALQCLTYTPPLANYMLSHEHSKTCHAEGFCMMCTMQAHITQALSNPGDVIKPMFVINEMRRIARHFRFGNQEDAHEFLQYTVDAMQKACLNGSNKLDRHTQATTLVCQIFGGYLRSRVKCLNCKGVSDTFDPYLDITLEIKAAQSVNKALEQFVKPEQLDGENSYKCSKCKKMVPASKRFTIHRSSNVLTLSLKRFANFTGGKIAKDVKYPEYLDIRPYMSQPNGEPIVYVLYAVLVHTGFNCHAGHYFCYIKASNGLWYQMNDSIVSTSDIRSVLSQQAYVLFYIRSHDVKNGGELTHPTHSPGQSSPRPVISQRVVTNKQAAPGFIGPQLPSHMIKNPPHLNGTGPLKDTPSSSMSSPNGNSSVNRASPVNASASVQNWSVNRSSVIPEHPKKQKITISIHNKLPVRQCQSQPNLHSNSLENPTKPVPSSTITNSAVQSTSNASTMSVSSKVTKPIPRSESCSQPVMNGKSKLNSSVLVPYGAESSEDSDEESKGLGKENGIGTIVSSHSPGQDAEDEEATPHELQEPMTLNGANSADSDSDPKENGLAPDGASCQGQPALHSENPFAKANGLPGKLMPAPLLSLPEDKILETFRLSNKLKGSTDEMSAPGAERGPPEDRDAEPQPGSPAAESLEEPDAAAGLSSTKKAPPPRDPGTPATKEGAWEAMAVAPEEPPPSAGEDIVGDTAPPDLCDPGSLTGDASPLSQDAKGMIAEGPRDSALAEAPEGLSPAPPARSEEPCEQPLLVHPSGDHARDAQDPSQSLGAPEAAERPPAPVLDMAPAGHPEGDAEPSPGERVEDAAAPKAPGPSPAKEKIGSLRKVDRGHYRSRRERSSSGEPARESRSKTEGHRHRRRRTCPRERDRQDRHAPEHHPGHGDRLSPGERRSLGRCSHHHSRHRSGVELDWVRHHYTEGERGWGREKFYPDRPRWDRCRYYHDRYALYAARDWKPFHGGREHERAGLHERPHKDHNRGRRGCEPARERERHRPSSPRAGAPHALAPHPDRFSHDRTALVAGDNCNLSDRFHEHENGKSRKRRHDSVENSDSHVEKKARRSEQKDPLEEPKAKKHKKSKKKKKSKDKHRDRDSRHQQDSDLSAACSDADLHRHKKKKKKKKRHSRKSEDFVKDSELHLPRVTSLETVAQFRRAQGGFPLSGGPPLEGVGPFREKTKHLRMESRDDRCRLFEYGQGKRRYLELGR
How it was run: (§1)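 In triplicate, 495 µg of HEK293T lysate per sample was incubated with fragment at 200 µM or vehicle for 3 h. Biotin-Ahx-Ub-VS was then added to 0.5 µM final for 1 h, and labelled DUBs were captured with NeutrAvidin, digested with LysC and trypsin, and measured by diaPASEF LC-MS/MS. Data are average log2 fragment/vehicle ratios by unpaired t-test from global-median-normalised Spectronaut label-free quantities, restricted to proteins with ≥2 unique peptides.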

USP46 = USP46 (UniProt P62068)
How it was run: as §1

USP47 = target: T2, USP47 (UniProt Q96K76)
T2 sequence (whole entry): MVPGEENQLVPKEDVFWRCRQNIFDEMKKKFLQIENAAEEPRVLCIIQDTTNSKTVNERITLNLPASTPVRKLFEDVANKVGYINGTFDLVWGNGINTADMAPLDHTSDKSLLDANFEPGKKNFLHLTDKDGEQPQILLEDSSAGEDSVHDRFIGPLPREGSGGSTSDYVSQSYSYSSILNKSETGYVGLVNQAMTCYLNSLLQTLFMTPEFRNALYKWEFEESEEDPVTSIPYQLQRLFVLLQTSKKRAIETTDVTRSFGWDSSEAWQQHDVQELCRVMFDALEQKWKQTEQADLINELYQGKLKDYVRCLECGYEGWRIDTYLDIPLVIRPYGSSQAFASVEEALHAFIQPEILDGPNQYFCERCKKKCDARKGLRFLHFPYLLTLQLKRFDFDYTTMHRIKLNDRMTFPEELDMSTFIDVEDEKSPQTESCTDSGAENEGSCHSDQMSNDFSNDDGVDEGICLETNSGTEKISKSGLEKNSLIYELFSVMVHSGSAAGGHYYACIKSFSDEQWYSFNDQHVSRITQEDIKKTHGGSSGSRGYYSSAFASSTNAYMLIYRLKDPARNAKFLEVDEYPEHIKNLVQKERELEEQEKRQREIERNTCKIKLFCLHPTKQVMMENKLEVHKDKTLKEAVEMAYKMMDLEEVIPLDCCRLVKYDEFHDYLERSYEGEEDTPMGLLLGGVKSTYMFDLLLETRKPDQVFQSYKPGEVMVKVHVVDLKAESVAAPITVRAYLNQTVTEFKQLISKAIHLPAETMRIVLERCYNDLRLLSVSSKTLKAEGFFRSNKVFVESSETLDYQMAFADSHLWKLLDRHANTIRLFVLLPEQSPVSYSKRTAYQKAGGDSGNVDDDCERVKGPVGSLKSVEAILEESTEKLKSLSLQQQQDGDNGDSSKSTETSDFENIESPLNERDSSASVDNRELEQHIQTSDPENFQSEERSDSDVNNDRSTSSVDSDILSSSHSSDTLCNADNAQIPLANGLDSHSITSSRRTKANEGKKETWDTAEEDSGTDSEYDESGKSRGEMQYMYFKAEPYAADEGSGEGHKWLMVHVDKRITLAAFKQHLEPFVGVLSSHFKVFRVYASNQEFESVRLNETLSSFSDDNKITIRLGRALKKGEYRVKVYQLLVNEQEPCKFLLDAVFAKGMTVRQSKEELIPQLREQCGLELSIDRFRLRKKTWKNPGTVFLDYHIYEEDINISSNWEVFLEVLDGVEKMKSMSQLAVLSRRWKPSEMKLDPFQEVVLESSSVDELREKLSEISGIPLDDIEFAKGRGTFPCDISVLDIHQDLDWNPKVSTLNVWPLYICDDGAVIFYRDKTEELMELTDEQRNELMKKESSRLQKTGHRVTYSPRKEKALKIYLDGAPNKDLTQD
How it was run: as §1

USP48 = target: T3, USP48 (UniProt Q86UV5)
T3 sequence (whole entry): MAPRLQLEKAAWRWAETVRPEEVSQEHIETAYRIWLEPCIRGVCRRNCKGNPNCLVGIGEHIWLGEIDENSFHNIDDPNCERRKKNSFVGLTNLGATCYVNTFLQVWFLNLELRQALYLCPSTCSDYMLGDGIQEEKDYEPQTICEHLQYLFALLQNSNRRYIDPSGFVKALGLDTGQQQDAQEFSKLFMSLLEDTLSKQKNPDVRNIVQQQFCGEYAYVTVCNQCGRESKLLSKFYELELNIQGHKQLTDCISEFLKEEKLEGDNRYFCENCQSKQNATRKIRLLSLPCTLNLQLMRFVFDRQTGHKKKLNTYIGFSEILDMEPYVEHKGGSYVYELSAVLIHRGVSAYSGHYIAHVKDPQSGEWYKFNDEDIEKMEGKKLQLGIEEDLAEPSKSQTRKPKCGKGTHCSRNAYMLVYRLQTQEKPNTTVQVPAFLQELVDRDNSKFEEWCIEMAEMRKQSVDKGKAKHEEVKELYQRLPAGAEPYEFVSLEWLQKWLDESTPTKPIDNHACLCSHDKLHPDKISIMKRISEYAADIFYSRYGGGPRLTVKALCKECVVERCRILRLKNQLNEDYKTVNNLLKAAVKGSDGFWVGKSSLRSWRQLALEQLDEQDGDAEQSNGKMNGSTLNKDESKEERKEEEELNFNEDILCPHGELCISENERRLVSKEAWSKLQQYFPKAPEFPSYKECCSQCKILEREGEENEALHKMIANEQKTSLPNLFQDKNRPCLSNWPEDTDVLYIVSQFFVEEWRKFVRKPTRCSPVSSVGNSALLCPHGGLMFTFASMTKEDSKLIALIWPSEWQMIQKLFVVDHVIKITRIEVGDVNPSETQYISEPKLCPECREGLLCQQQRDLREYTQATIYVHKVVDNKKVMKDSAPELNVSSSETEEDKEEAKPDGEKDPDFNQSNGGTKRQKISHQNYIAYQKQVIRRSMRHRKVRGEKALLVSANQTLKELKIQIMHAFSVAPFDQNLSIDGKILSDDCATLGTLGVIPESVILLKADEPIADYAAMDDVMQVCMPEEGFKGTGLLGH
How it was run: as §1

USP5 = target: T4, USP5 (UniProt P45974)
T4 sequence (whole entry): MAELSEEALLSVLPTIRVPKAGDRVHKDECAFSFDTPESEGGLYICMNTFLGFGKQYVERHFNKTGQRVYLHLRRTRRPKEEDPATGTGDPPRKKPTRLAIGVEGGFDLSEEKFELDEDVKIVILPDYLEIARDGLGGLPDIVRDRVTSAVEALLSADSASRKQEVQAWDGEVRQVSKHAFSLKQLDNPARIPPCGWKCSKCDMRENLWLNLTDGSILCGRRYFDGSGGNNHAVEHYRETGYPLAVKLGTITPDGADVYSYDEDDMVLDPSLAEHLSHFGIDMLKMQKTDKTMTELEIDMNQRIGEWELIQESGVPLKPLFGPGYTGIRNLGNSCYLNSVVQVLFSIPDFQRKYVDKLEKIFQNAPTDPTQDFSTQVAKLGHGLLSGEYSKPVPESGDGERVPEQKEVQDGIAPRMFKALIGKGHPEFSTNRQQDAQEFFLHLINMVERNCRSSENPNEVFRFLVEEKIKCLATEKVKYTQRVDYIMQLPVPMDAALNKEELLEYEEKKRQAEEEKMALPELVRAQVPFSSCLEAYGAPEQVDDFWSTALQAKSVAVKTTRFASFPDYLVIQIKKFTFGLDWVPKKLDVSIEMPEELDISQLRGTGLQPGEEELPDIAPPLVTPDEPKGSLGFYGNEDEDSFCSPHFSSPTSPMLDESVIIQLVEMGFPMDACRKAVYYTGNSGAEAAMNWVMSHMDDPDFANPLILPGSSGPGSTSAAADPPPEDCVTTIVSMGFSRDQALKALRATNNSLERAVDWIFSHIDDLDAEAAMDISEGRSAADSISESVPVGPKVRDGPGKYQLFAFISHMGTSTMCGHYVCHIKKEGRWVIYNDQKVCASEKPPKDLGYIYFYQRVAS
How it was run: as §1

USP54 = USP54 (UniProt Q70EL1)
How it was run: as §1

USP7 = USP7 (UniProt Q93009)
How it was run: as §1

USP8 = target: T5, USP8 (UniProt P40818)
T5 sequence (whole entry): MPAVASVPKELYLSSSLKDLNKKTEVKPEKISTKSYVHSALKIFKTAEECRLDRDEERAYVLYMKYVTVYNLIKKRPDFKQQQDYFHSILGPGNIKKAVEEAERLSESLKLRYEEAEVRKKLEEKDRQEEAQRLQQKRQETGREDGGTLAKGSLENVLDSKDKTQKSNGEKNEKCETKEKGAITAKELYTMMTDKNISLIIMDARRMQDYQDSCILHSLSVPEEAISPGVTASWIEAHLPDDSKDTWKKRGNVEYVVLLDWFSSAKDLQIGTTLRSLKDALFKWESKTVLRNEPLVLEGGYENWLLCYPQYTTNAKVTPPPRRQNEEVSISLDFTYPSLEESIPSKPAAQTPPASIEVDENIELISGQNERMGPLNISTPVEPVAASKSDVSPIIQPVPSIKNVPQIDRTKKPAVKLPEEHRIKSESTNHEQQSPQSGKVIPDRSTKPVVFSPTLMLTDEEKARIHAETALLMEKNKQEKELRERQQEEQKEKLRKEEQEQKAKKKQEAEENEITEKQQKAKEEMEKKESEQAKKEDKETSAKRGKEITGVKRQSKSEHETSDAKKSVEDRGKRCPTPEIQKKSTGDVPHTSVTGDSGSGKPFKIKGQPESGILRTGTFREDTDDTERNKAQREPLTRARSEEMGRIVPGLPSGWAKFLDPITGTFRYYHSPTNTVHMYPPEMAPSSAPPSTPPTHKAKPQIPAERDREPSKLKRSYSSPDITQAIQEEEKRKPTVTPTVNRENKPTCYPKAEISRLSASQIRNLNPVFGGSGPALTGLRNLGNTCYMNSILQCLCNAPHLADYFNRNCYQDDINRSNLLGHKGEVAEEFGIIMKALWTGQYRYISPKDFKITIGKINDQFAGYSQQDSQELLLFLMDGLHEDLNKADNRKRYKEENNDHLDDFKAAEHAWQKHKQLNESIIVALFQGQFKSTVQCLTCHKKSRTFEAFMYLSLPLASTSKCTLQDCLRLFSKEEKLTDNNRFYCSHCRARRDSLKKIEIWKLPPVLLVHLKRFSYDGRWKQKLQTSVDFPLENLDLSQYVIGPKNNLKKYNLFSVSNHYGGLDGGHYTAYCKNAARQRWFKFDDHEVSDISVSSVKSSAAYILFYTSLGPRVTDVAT
How it was run: as §1

Measured: log2 ratio of Biotin-Ahx-Ub-VS probe labelling

Sequence of USP46 (P62068 whole entry): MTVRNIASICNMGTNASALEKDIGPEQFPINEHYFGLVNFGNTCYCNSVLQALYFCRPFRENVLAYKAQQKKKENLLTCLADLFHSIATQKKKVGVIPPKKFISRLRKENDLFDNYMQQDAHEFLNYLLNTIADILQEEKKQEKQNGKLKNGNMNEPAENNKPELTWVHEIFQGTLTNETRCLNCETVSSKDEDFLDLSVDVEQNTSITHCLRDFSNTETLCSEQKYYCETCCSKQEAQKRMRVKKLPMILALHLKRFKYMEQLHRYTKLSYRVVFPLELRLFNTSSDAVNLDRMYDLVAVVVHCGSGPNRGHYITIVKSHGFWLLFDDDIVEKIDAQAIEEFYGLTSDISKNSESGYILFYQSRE
Sequence of USP7 (Q93009 whole entry, looked up): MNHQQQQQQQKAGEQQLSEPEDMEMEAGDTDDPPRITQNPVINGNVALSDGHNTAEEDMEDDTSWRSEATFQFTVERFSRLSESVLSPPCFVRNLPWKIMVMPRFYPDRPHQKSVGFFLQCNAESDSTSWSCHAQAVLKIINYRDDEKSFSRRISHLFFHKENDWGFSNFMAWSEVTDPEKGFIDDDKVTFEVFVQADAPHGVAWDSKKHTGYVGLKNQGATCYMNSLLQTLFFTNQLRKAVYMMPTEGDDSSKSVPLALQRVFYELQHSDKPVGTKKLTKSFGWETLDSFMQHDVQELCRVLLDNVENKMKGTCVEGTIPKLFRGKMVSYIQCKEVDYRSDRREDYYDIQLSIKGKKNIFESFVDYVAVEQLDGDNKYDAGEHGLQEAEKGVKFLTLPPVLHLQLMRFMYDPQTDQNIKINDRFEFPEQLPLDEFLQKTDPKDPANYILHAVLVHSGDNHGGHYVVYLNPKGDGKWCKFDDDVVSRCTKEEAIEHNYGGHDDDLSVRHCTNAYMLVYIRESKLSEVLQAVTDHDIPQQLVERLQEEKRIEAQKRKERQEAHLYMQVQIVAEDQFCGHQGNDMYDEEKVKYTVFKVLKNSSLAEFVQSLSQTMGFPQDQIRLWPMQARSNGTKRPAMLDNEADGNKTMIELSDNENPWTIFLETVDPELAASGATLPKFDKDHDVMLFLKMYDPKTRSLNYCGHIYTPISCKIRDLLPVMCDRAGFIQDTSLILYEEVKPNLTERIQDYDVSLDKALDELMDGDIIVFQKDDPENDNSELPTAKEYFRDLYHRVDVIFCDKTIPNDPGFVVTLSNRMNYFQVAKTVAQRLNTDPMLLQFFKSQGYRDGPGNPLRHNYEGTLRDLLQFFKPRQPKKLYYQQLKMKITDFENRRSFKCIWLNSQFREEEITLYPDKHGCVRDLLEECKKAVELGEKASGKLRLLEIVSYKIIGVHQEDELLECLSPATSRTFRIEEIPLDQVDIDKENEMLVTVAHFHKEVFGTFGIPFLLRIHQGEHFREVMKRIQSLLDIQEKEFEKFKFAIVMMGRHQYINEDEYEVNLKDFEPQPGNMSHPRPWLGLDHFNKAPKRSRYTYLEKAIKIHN
Sequence of USP54 (Q70EL1 whole entry): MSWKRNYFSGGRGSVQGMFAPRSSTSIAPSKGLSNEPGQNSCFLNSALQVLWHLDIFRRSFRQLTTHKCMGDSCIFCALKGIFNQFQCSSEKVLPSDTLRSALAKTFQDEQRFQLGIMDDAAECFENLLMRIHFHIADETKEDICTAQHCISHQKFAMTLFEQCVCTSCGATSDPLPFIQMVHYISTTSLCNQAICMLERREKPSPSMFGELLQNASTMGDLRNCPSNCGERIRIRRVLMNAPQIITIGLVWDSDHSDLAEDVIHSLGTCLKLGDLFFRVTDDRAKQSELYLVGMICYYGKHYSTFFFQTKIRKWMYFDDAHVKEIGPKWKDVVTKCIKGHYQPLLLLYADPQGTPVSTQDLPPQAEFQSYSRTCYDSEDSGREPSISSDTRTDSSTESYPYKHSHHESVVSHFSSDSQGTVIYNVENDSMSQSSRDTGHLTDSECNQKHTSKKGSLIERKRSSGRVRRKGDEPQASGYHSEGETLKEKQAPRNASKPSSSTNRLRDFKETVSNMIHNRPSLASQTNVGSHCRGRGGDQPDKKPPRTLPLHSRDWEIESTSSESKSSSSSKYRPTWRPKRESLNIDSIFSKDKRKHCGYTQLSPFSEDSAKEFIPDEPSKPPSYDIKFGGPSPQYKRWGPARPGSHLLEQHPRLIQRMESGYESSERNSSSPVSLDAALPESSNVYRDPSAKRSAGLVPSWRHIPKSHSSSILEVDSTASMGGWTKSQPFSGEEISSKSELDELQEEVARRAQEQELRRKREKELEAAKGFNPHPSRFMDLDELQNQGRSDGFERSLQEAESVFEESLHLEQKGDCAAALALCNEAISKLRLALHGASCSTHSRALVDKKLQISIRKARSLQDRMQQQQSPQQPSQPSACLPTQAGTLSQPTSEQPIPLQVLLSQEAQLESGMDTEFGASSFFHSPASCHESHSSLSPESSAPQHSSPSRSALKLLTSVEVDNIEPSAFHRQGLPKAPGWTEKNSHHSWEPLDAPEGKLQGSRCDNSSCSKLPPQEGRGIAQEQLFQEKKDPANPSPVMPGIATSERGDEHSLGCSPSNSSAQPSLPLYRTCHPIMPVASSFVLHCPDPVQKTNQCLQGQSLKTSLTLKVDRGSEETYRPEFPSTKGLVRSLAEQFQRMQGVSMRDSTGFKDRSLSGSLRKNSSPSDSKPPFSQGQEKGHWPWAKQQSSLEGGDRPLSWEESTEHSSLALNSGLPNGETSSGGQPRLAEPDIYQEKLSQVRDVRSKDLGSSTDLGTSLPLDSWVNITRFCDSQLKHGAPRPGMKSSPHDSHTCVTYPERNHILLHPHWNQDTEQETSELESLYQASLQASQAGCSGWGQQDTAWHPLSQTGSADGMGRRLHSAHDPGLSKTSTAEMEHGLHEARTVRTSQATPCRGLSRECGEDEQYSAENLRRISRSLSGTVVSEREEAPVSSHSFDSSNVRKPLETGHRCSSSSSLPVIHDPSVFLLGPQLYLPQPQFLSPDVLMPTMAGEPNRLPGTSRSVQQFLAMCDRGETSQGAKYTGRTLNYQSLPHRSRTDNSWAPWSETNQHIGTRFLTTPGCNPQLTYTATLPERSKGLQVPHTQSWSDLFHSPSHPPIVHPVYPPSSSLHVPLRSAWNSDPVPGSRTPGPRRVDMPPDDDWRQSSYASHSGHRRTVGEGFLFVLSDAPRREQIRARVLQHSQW

Cc1nc(CC2CCN(C(=O)CCl)CC2)no1
inactive: USP42 0.631 | USP46 -0.332 | USP47 -0.726 | USP48 -0.576 | USP5 -0.492 | USP54 0.803 | USP7 -0.904 | USP8 -0.755
